Measurements published in PubChem BioAssay (NCATS).
Values joined by “and” are separate entries in the source; they are usually repeats but may differ in a detail not shown here. Identical values can stand only once. Records with an inconclusive call do not appear. Active and inactive are the calls of the source. The call rests on the fitted dose curve; in most records, active means well fitted cell-killing curve with a large enough effect; inconclusive means small, poorly fitted or top-dose-only effect; inactive means no such curve, though single readings can be large or run the other way.

Assay: qHTS of pediatric cancer cell lines to identify multiple opportunities for drug repurposing: Primary screen for SK-N-SH cells (AID 1347098); further: nearly all actives have a fitted effect of over 65% in size
Conditions: SK-N-SH viability, CellTiter-Glo luminescence, 48 h; series mostly up to 57 µM; activity change, negative = cytotoxic: at the top concentration
Text: Drug repurposing or repositioning has been offered as a strategy for drug development in oncology programs. This approach has special potential for childhood cancers and other rare or orphan diseases, where the expected return on new drug development has been a disincentive to pharmaceuticals.
In this project we exploit the poly-pharmacology of drugs to discover new indications via phenotypic screening of a panel of 19 well-characterized cell lines derived from solid tumors seen in children and adolescents. The goal is to identify approved drugs with previously unrecognized anticancer properties that has the potential to reveal new mechanisms and biological processes involved in carcinogenesis or drug resistance. We employed a titration-based paradigm (quantitative high-throughput screening or qHTS), where all compounds were tested at multiple concentrations for their effect on cell viability. Concentration-response curves (CRCs) were derived directly from the primary screen, and both potency and efficacy values were used to identify compounds with robust bioactivity profiles. We screened the NIH Chemical Genomics Center (NCGC) Pharmaceutical Collection (NPC) and Mechanism Interrogation Plate (MIPE) small molecule collections of approved and investigational compounds against these cell lines; and measured metabolically active cells after 48 hours of compound treatment as a proxy for cell viability.
Assay Submitter: Nathalia J. Martinez, National Center for Advancing Translational Sciences, National Institutes of Health, Rockville, MD, USA; email: natalia.martinez@nih.gov
[1] Shen, M et al. Quantitative high-throughput phenotypic screening of pediatric cancer cell lines identifies multiple opportunities for drug repurposing. Oncotarget 2017 Dec 19;9(4):4758-4772. PMID 29435139.
The cells were obtained from University of North Carolina (UNC), Pediatric Preclinical Testing Program (PPT), and Coriell Institute (CI).
qHTS cell viability assay:
Cells were assayed in growth media at a density of 500-1,000 cells/well. Five microliters of cells were dispensed into 1,536-well, white, solid-bottom, TC-treated plates (Greiner Bio One) using a multidrop dispenser and incubated at 37 degrees C, 5% CO2, under a humidified atmosphere for 5 hours. Twenty-three nanoliters of compounds and controls (neutral control DMSO or positive control bortezomib at final concentration of 2.3 µM) were subsequently transferred by Kalypsys pintool. For primary screens, the MIPE collection was tested at 11-point dilutions (final concentrations range from 0.78 nM to 46 µM) and the NPC collection at 8-point dilutions (final concentrations range from 0.59 nM to 46 µM). Compounds tested in follow-up screens were assayed at 11-point dilutions. Cells were incubated for 48 hours, followed by addition of 3 µL of CellTiter-Glo (Promega). After a 15 min incubation at room temperature, samples were analyzed for luminescence intensity using a ViewLux High-throughput CCD imager equipped with clear filters.
On the % scale 0 is the no-effect control and ±100 the full control effect; potency means the concentration at half of the fitted maximal effect.

| SMILES | Potency | activity change, negative = cytotoxic |
| --- | --- | --- |
| CN1CCN(C(=O)O[C@H]2c3nccnc3C(=O)N2c2ccc(Cl)cn2)CC1 | inactive |  |
| CC(=O)[C@H]1CC[C@H]2[C@@H]3CC[C@H]4C[C@](C)(O)CC[C@]4(C)[C@H]3CC[C@]12C |  | -21.9% (inactive) |
| CCCN1CCC[C@@H]2Cc3[nH]ncc3C[C@H]21 |  | -4.18% (inactive) |
| CNCC(O)c1ccc(O)cc1 (stereo not given) | inactive |  |
| COc1ccc2c(c1OC)CN1CCc3cc4c(cc3C1C2)OCO4 (stereo not given) | inactive |  |
| CC[N+]1(C)CCCC(OC(=O)C(O)(c2ccccc2)c2ccccc2)C1 (stereo not given) |  | 1.91% (inactive) |
| C[C@@H]1O[C@@H](O[C@H]2C[C@@H](O)[C@]3(CO)[C@H]4[C@H](O)C[C@]5(C)[C@@H](C6=CC(=O)OC6)CC[C@]5(O)[C@@H]4CC[C@]3(O)C2)[C@H](O)[C@H](O)[C@H]1O | 152 nM (active) and 344 nM (active) |  |
| O=C(O)c1ccc2[nH]cc(CCCCN3CC=C(c4ccccc4)CC3)c2c1 |  | -14% (inactive) |
| Cn1c(CCCC(=O)O)nc2cc(N(CCCl)CCCl)ccc21 | inactive |  |
| Nc1ccncc1 |  | -29.2% (inactive) |
| CC(C)=CCOc1c2occc2cc2ccc(=O)oc12 |  | -15.6% (inactive) |
| NCCc1cc(O)c(O)cc1O |  | -15.1% (inactive) |
| CCC(COC(=O)c1cc(OC)c(OC)c(OC)c1)(c1ccccc1)N(C)C (stereo not given) |  | -25.5% (inactive) |
| Clc1cccc(N2CCNCC2)c1 |  | 0.892% (inactive) |
| OCCOc1ccccc1 |  | -5.26% (inactive) |
| CC(C)=CC1C(C(=O)OCc2cccc(Oc3ccccc3)c2)C1(C)C (stereo not given) |  | -18.8% (inactive) |
| CN(C)[C@@H]1C(=O)C(C(N)=O)=C(O)[C@@]2(O)C(=O)C3=C(O)c4c(O)cccc4[C@@](C)(O)[C@H]3C[C@@H]12 | inactive |  |
| FC(F)(F)c1cccc(C2=CCN(CCc3ccc4ccccc4c3)CC2)c1 |  | -12% (inactive) |
| CCN(C(C)=O)c1cccc(-c2ccnc3c(C#N)cnn23)c1 |  | -0.874% (inactive) |
| CCC(C(N)=O)N1CCCC1=O (stereo not given) |  | 3.89% (inactive) |

| SMILES | Potency | activity change, negative = cytotoxic |
| --- | --- | --- |
| O=C1CC[C@@]2(O)[C@H]3Cc4ccc(O)c5c4[C@@]2(CCN3CC2CC2)[C@H]1O5 | inactive |  |
| Cc1sc2c(c1C)C(c1ccc(Cl)cc1)=N[C@@H](CC(=O)OC(C)(C)C)c1nnc(C)n1-2 | 2.41 µM (active) |  |
| Cn1cc(C2=C(c3cn(C4CCN(Cc5ccccn5)CC4)c4ccccc34)C(=O)NC2=O)c2ccccc21 |  | -25.2% (inactive) |
| Cc1ccc2c(c1)C1CN(C)CCC1N2 (stereo not given) |  | -15.7% [at 20 µM] (inactive) |
| COC[C@@H](NC(C)=O)C(=O)NCc1ccccc1 |  | -14.4% (inactive) |
| COc1ccc(Cc2nccc3cc(OC)c(OC)cc23)cc1OC | inactive |  |
| CN1C[C@H](CNC(=O)OCc2ccccc2)C[C@@H]2c3cccc4c3c(cn4C)C[C@H]21 | 27.3 µM (active) |  |
| CC(O)(CS(=O)(=O)c1ccc(F)cc1)C(=O)Nc1ccc(C#N)c(C(F)(F)F)c1 (stereo not given) |  | -2.63% (inactive) |
| COc1ccc(C(=O)c2c(C)n(CCN3CCOCC3)c3ccccc23)cc1 |  | 14.4% (inactive) |
| CC(=O)[C@H]1CC[C@H]2[C@@H]3CC[C@H]4C[C@H](O)CC[C@]4(C)[C@H]3C(=O)C[C@]12C |  | -12.7% (inactive) |
| COc1ccc(C(CN(C)C)C2(O)CCCCC2)cc1 (stereo not given) | inactive |  |
| CCCC1CCCCN1 (stereo not given) |  | 4.46% (inactive) |
| Cc1ncc(CNC(=O)N(CCCl)N=O)c(N)n1 |  | -17.3% (inactive) |
| Fc1ccc(C(OCCN2CCN(CCCc3ccccc3)CC2)c2ccc(F)cc2)cc1 | 9.7 µM (active) |  |
| CC[C@@H](CO)NC(=O)[C@@H]1C=C2c3cccc4c3c(cn4C)C[C@H]2N(C)C1 |  | 7.33% (inactive) |
| C=CCN1CC[C@]23c4c5ccc(O)c4O[C@H]2C(=O)CC[C@@]3(O)[C@H]1C5 |  | -1.38% (inactive) |
| O=C(O)C(=O)c1cn(Cc2ccccc2)c2ccc(-c3ccc(OC(F)(F)F)cc3)cc12 |  | 1.88% (inactive) |
| O=c1[nH]c2ccccc2n1C1CCN(CCCC(c2ccc(F)cc2)c2ccc(F)cc2)CC1 | 27.3 µM (active) |  |
| O=[N+]([O-])c1cc([As](=O)(O)O)ccc1O |  | -4.96% (inactive) |
| N#CC(C#N)=Cc1ccc(O)c(O)c1 |  | -4.24% (inactive) |
